Source: PubChem BioAssay (National Center for Advancing Translational Sciences (NCATS))
Sampled rows, rich in hits. Any-hit rate of the full collection: about 18%.
TDP1 block = inhibitors of human tyrosyl-DNA phosphodiesterase TDP1; Potency, µM (series often up to 130 µM), inactives show top-dose activity change, negative = inhibition, usual class: inhibitors; recombinant TDP1, AlphaScreen DNA substrate cleavage; AID 485290; actives 0.28% (n = 350,000); further: nearly all actives have a fitted effect of over 40% in size
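Recombinant E. coli-expressed Tdp1 (1 nM) preincubated with compound 15 min at RT, then 5'-biotin/3'-phosphotyrosine-FITC DNA substrate (15 nM) added for 5 min. AlphaScreen beads (10 ug/ml) added, 10 min RT; tyrosine-FITC cleavage read as signal loss.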
KAT2A inh = blocks human GCN5L2 histone acetyltransferase; Q92830; GCN5L2 HAT assay, ThioGlo1 CoA-SH fluorescence; Potency, µM (titrated, usually from 58.9 µM), for inactives: at the top dose activity change, negative = inhibition, hits mostly inhibitors; actives 0.21% (n = 390,000); AID 504327
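ThioGlo1-coupled HAT assay: 20nM GCN5L2, 70uM acetyl-CoA, 75uM H3(1-25) peptide, pH 7.5. Fluorescence read at 340/540nm at start and after 20 min at room temperature.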
DT40 TDP1 no CPT = qHTS for Inhibitors of human tyrosyl-DNA phosphodiesterase 1 (TDP1): qHTS in cells in absence of CPT. DT40 Tdp1-/- hTDP1 cells, no CPT, ATP luminescence, 48 h. actives 15% (n = 420,000). Potency, µM (top dose mostly 46.2 µM), for the others: top-dose activity change, negative = growth inhibition, hits mostly inhibitors; further: nearly all actives have a fitted effect of over 55% in size
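DT40 Tdp1-/-;hTDP1 cells, no CPT (DMSO vehicle only), 400 cells/well; compounds pin-transferred; ≥48 hr, 37 °C; CellTiter-Glo 30 min RT dark, luminescence read.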
PLK1 PBD inh = PLK1 (human) polo-box domain binding inhibition | Plk1 PBD binding of FITC phosphopeptide, fluorescence polarization | Potency, µM, inactives show max response, negative = inhibition, actives largely listed as inhibitors | P53350 | actives 2.8% (n = 360,000); further: series mostly up to about 57 µM; nearly all actives have a fitted effect of over 65% in size
DT40 TDP1 CPT = growth inhibition of DT40 Tdp1-/-;hTDP1 cells with camptothecin (screen for TDP1 inhibitors); chicken DT40 Tdp1-/-;hTDP1 cells + 20 nM CPT, ATP luminescence, 48 h; Potency, µM (titrated, usually from 46.2 µM), for the others: at the top dose activity change, negative = growth inhibition, hits mostly inhibitors; actives 12% (n = 420,000); further: nearly all actives have a fitted effect of over 55% in size
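Chicken DT40 Tdp1-/- cells stably complemented with human TDP1 were seeded at 400 cells/well in medium containing 20 nM camptothecin, exposed to pin-transferred compounds, and grown at 37 °C for at least 48 hr. Viability was read as ATP luminescence.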
VDR inh = blocks the human vitamin D receptor; P11473; VDR-SRC2-3 peptide fluorescence polarization, 2 h; Potency, µM, for the others: max response, negative = inhibition, hits mostly inhibitors; actives 0.93% (n = 400,000); AID 504847
Target sequence (P11473 whole entry, looked up): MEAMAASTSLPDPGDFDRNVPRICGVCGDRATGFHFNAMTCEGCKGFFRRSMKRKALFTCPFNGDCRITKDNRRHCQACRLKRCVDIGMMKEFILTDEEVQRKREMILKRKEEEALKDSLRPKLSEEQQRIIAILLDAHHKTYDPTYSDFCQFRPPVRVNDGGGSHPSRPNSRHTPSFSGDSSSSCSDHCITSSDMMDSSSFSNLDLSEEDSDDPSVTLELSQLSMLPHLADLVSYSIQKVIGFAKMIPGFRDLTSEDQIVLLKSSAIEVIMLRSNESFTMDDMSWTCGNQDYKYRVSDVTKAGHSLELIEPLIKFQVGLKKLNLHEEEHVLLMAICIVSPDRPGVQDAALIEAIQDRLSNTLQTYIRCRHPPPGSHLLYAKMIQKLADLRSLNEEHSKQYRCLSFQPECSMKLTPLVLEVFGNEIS
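Inhibition of the VDR/SRC2-3 peptide interaction is quantified by fluorescence polarization. Compounds (23 nl, pintool) incubate with the reagents for 2 hours at ambient room temperature.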
* hit, by the source's call; ? = inconclusive; . = not tested or not shown; [ ] = another dose, or the depositor's remark. The call rests on the fitted dose curve; in most records, active means well fitted curve in the direction sought with a large enough effect; inconclusive means small, poorly fitted or top-dose-only effect, or another doubt; inactive means no such curve, though single readings can be large; an effect the other way counts as inactive or inconclusive. On the % scale 0 is the no-effect control and ±100 the full control effect; potency means the concentration at half of the fitted maximal effect.

SMILES | TDP1 block | KAT2A inh | DT40 TDP1 no CPT | PLK1 PBD inh | DT40 TDP1 CPT | VDR inh
CS(=O)(=O)OCCCNCCCOS(C)(=O)=O | . | . | -21% | . | 2% | .
COc1ccc(-c2ccc(C(=O)Nc3cccc(F)c3)c3occc23)c(C)c1 | . | . | ? | -23% | ? | .
COc1ccc(-c2nnc(NC(=O)C3=COCCO3)o2)cc1 | 6% | 1% | -101% | -4% | ? | 0%
CC1(C)CC2(CC(c3ccccc3)Oc3cc(O)ccc32)NC(=S)N1 (stereo not given) | 3% | 9% | 21µM* | 1% | 21µM* | 5%
Cc1cc(OCCOCC[N+](C)(C)Cc2ccccc2)ccc1C(C)(C)CC(C)(C)C | . | . | 1.1µM* | . | 1.2µM* | .
CCOc1cc(-c2ccc(OC(=O)c3ccc(Cl)cc3)c(OC)c2)cc(=O)c2c(C)oc(C)c12 | 8% | -9% | 5.2µM* | . | 4.6µM* | 6%
COc1ccc(OCc2cc(C(=O)NC(C)Cn3cncn3)no2)c(Cl)c1 (stereo not given) | 2% | -12% | 4% | 6% | 3% | 10%
CCOc1ccc(CNC(=O)C2CCN(C3=NS(=O)(=O)C(c4ccc(C)cc4)=C3CC)CC2)cc1 | 4% | -12% | ? | . | 18µM* | 8%
COc1ccc(C(=O)/C(Br)=C/C(=O)O)cc1 | 5% | 3% | . | . | . | -5%
OC(COc1ccc2cc(Br)ccc2c1)CN1CCOCC1 (stereo not given) | 2%[56.1 µM] | 1% | ? | -2% | 18µM* | 7%
C=CCn1c(SCC(=O)c2ccccc2)nnc1-c1cc2ccccc2o1 | 5% | -9% | ? | -9% | 23µM* | 5%
COCc1nnc(NC(=O)c2c(-c3c(Cl)cccc3Cl)noc2C)s1 | 0% | -2% | ? | 2% | 13µM* | -5%
CSc1ccc(NC(=O)NCCCN2CCN(c3ccccc3F)CC2)cc1 | 8% | -6% | 21µM* | -11% | 21µM* | -9%
Cc1ccc(C(=O)NCC(=O)OCC(=O)/C=C2\N(C)c3ccccc3C2(C)C)cc1C | 4% | -7% | ? | 30µM* | 16µM* | ?
CC(=O)/C=C1/C(=O)Nc2ccccc21 | 0% | -29% | 3.7µM* | 21µM* | 6.5µM* | 45µM*
COc1ccc([N+](=O)[O-])cc1NS(=O)(=O)c1cccc(C(=O)O)c1 | -1% | -5% | -1% | -5% | -16% | 5%
N#C/C(=C(/O)C(Cl)(Cl)Cl)c1nc2ccccc2[nH]1 | . | 3% | 9.2µM* | -10% | 8.2µM* | -11%
CC1c2cc3c(cc2CCN1C(=O)c1ccc(Br)cc1)OCCCO3 (stereo not given) | 4% | 2% | 7.3µM* | -5% | 16µM* | -19%
COc1cccc(-n2c(SCC(=O)N3CCc4ccccc43)nnc2-c2c[nH]c3ccccc23)c1 | 1% | 2% | 23µM* | -9% | 16µM* | -14%
CN1CCN(c2oc(-c3ccc(OCc4ccc(Cl)cc4)cc3)nc2C#N)CC1 | 2% | . | ? | . | ? | 3%
CC(Oc1ccc2ccc(=O)oc2c1)C(=O)NCC1CCC(C(=O)O)CC1 (stereo not given) | . | -3% | 0% | 6% | 5% | -2%
C/C=C/C1=Cc2ccccc2C(CC(=O)OC)N1C(=O)OC (stereo not given) | -2%[12.3 µM] | . | . | . | . | .
Cc1cc(/C=C2/C(=N)N3C(=NC2=O)SN=C3S(C)(=O)=O)c(C)n1-c1ccc(F)cc1 | 7% | -22% | 4% | ? | 4% | -3%
CCOC(=O)C1CCN(C(=O)C2CCN(c3nc4ccc(OC)cc4s3)CC2)CC1 | 2% | -12% | 16µM* | -6% | 13µM* | 12%
Cc1ccc(S(=O)(=O)N2CCCCC2)cc1 | . | 0% | 2% | 3% | -1% | 9%
SMILES | TDP1 block | KAT2A inh | DT40 TDP1 no CPT | PLK1 PBD inh | DT40 TDP1 CPT | VDR inh
CCOc1ccccc1CNS(=O)(=O)c1cc2c(cc1C)NC(=O)CO2 | 3% | -14% | 23µM* | . | ? | 21%
CC(C)(C)OC(=O)NCCCCCNC(=O)c1[nH]cnc1C(=O)Nc1ccc(Cl)cc1 | 0% | -4% | 15µM* | -14% | ? | 9%
C[C@@H]1O[C@H](CCc2cccc(Cl)c2)CC2=C1C(=O)OC(C)(C)O2 | . | . | 2.9µM* | -15% | 1.6µM* | .
CCN(CC)C(=O)Cn1cc(/C=C(\C#N)C(=O)N2CCN(c3ccccc3)CC2)c2ccccc21 | 5% | -14% | ? | -5% | 21µM* | -7%
CCN(CC)c1ccc(S(=O)(=O)N2CCCCC2)cc1NC(=O)CSCc1c(C)noc1C | . | . | ? | -5% | ? | 4%
CCCn1nc(C(=O)NNC(=O)CSC(C)C(=O)Nc2cc(C)on2)c2ccccc2c1=O (stereo not given) | 2% | 0% | -22% | -10% | -6% | -5%
CCOC(=O)C1=C(c2ccccc2)NC(N)=NC1c1ccc(OCc2ccc(C(=O)OC)cc2)cc1 (stereo not given) | 5% | -5% | 13µM* | -8% | ? | -7%
Cc1cc(-n2c(C)cc(C(=O)CSc3ccccn3)c2C)no1 | 4% | 2% | ? | 17µM* | ? | -15%
COC(=O)c1cc(C)nc2c1c(C)nn2-c1ccccc1 | . | -10% | -1% | 5% | -1% | -2%
S=C(NCCc1ccccc1)NN=C1CCCCCC1 | 0% | -15% | 0% | 27µM* | 12% | -4%
CCOc1ccc(OCC)c(Nc2cc(C)nc3nc(-c4ccco4)nn23)c1 | -4% | -6% | . | . | . | -1%
Cc1ccsc1CNc1ncnc2ccc(-c3ccc4c(c3)OCO4)cc12 | 3% | . | . | . | . | .
CN1/C(=C\C(=O)COC(=O)C2COc3ccccc3O2)C(C)(C)c2ccccc21 (stereo not given) | 1% | -13% | ? | 5% | 12µM* | 22%
COc1cc(CCC(=O)Nc2ccc(Br)c(C(F)(F)F)c2)cc(OC)c1OC | 3% | -8% | 21µM* | 4% | 18µM* | -14%
Cc1ccc(-c2nc3ccc(Cl)cc3c(=O)n2O)cc1 | . | -7% | 16µM* | -10% | ? | -9%
O=C(O)COc1ccc(-c2nccc(-c3ccccn3)n2)cc1 | 7% | -3% | ? | 19µM* | ? | -29%
CCOC(=O)/C(C#N)=C/c1c(N2CCN(c3ccccc3)CC2)nc2ccccn2c1=O | . | -1% | -10% | 1% | ? | -2%
